Shiga toxin inh = inhibitors of Shiga toxin in Vero cells | Vero cells, Shiga toxin protein synthesis inhibition reporter | inhibition, % at 38.7 µM | 290,000 tested, 9.2% active | AID 2315; in the data active = inhibition mostly above about 28%, no sharp cut-off; inactive = mostly below about 43%; note: 0% is about no effect
Pf growth 48h = inhibits P. falciparum growth in the first generation, 48 h | Potency, µM (top dose mostly 28.7 µM), without a hit: at the top dose activity change, negative = inhibition, most hits filed as inhibitors | P. falciparum luciferase growth in erythrocytes, 48 h | AID 504832 | 310,000 tested, 5.9% active; note: potency is the fitted concentration of half-maximal effect; % is set by controls: 0 for no effect and ±100 for the full control effect
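Read-out is firefly luciferase luminescence from an integrated reporter in P. falciparum, so falling signal marks reduced parasite growth. Infected erythrocytes were at 2% hematocrit and 0.1% parasitemia (final) in Albumax-supplemented RPMI 1640.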
Pf growth 96h = inhibits malaria parasite growth, 96 h | P. falciparum luciferase reporter growth, 96 h | Potency, µM (series often up to 28.7 µM), for inactives: at the highest dose activity change, negative = inhibition, usual class: inhibitors | 320,000 tested, 6.9% active | AID 504834; note: potency is the fitted concentration of half-maximal effect; % is set by controls: 0 for no effect and ±100 for the full control effect
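Readout is luminescence from an integrated firefly luciferase in P. falciparum. Red cells, 2% hematocrit and 0.05% parasitemia final, were cultured with compound through two parasite generations (96 hours) at 37 C, 5% CO2.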
HCV inhibitor = blocks hepatitis C virus; Huh7.5.1 HCVcc-Cre infection, luciferase reporter, 44 h; Potency, µM (series often up to 41.8 µM), inactives show at the highest dose activity change, negative = inhibition, hits mostly inhibitors; 340,000 tested, 3.4% active; AID 651820; note: potency is the fitted concentration of half-maximal effect; % is set by controls: 0 for no effect and ±100 for the full control effect
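Seed cells (1,000/well) for 4 h; treat with compound and infect with HCVcc-Cre, moi about 0.5. Incubate 44 h, then detect luciferase activity.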
HCMV antiviral = blocks human cytomegalovirus replication. AID 1259415. 410,000 tested, 4.5% active. HFF cells, HCMV-luciferase reporter, 72 h; stronger effect = lower value. activity change, negative = inhibition, % at 57.5 µM; in the data active = activity change below about -60%; inconclusive = no clear call, values can overlap the other calls; inactive = above about -39%; note: % is set by controls: 0 for no effect and ±100 for the full control effect
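Compounds were evaluated in HFFs infected with an HCMV luciferase reporter virus (MOI 1 PFU/cell). Luciferase in lysates collected 72 h post infection served as the replication measure.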
Cycloheximide cs = affects cycloheximide protein synthesis inhibition readout, counter-screen; 300,000 tested, 12% active; max response, %; cell reporter, cycloheximide protein synthesis inhibition counterscreen; in the data active = max response mostly above about 13%, no sharp cut-off; inactive = mostly below about 14%; note: read at 38.3 µM for the half of the compounds with a filed dose; 0% is about no effect
An asterisk follows results filed as active; ? = inconclusive; nt = not tested or not shown; [ ] = remark or other dose. Hits are enriched below; roughly 21% of the tested compounds scored in any of these assays. Unless noted, calls come from the whole dose curve; as a rule, active = well fitted inhibition curve with a large enough effect; inconclusive = small, poorly fitted or top-dose-only effect, or another doubt; inactive = no such curve, though single readings can be large or run the other way.

SMILES | Shiga toxin inh | Pf growth 48h | Pf growth 96h | HCV inhibitor | HCMV antiviral | Cycloheximide cs
Nc1c(-c2nc(-c3ccccc3)cs2)c2ccccn2c1C(=O)c1ccc2c(c1)OCO2 | nt | nt | nt | nt | 17 | nt
CC1CCc2c(C(=O)Nc3cccc(-c4nn[nH]n4)c3)csc2C1 (stereo not drawn) | 40 | 50% | 3% | -2% | 5 | 19
CC(C)CNC(=O)C(C)(C)n1cc(NC(=O)COCc2ccccc2)cn1 | nt | nt | nt | nt | 4 | nt
CC(NC(=O)c1ccc(F)cc1F)C1CC2CCC1C2 (stereo not drawn) | 10 | 12% | 19% | -1% | -28 | -1
CC(=O)c1sc2nc(-c3ccccc3)cc(C)c2c1N | -12 | 0% | -20% | -4% | 4 | -2
CCN(CC)CCCNC(=S)N1CCC(c2nc3ccccc3[nH]2)CC1 | nt | ? | ? | 7% | 21 | -1
COc1ccc(S(=O)(=O)NCc2cccn2Cc2cccc(C)c2)cc1OC | nt | nt | nt | nt | -12 | nt
CCOC(=O)c1noc2nc(C)n(CC(=O)Nc3ccc(OC)c(Cl)c3)c(=O)c12 | nt | nt | nt | nt | 12 | nt
CCOC(=O)C(Nc1ccccc1NC(=O)OC(C)(C)C)C(=O)Nc1c(C)cccc1C (stereo not drawn) | nt | nt | nt | nt | -8 | nt
Cc1cc(NS(=O)(=O)c2ccc(NC(=O)/C=C/c3ccc(C)o3)cc2)nc(C)n1 | 4 | 14% | 7.4µM* | 7% | -1 | 1
COc1ccc(-c2nnc(-c3cccs3)o2)cc1OC | 92* | 113% | 34% | -29% | 167 | 51*
Cc1ccc(Sc2ccc(N3CCCC(C(=O)Nc4ccc(F)cc4)C3)nn2)cc1 (stereo not drawn) | nt | nt | nt | nt | -24 | nt
CC1CCN(c2nc3nonc3nc2Nc2ccc(F)cc2)CC1 | -12 | ? | 13% | 11µM* | ? | -4
O=C(O)c1ccn[nH]1 | nt | nt | nt | 25% | nt | nt
CC(=O)c1ccc(NC(=O)CCCC(=O)c2ccccc2)cc1 | -16 | -17% | 5% | 13% | 14 | -4
OC1CCN(c2c3c(nc4cc(-c5cccc(F)c5)nn24)CCCC3)CC1 | 81 | 9.3µM* | 19% | ? | 40 | 33*
CN(C)c1ccc(NC(=S)NC(=O)/C=C/c2ccc(Cl)cc2)cc1 | 105* | 270% | 266% | 1% | -33 | 53*
CCc1ccc(NC(=O)C2CCCN2S(=O)(=O)c2ccc3c(c2)n(C)c(=O)c(=O)n3C)cc1 (stereo not drawn) | 3 | -1% | -2% | 18% | ? | 1
COc1ccc(C(=O)NCCc2c[nH]c3ccccc23)cc1 | 77* | 59% | ? | -22% | 37 | 45*
COc1ccc(S(=O)(=O)n2ccc(-c3ccc4c(c3)CCC(C)(C)O4)n2)cc1 | 19 | 10µM* | 9.3µM* | -74% | -85* | 3
CCOc1ccc(S(=O)(=O)N2CCCC(C(=O)Nc3cccc(C)c3)C2)cc1 (stereo not drawn) | 1 | ? | 5% | -7% | 58 | -2
Cc1ccccc1C(=O)Nc1nnc(S(=O)(=O)N2CCc3ccccc32)s1 | nt | nt | nt | nt | 32 | nt
Cc1cccc(C(=O)NCCC(=O)Nc2ccc(C#N)cc2)c1 | -5 | -3% | -6% | 7% | 27 | -6
COc1ccc(-c2cc3ccccc3n2CC(O)CNCCO)cc1 (stereo not drawn) | -2 | ? | 86% | -1% | -7 | -1
Cc1ccc(CNC(=S)NC2CCCCC2)cc1 | -3 | -13% | ? | -15% | -33 | -1
SMILES | Shiga toxin inh | Pf growth 48h | Pf growth 96h | HCV inhibitor | HCMV antiviral | Cycloheximide cs
O=c1[nH]c(SCc2cccc(Cl)c2)nc2c1CCC2 | nt | nt | nt | nt | -4 | nt
O=C(O)C1=C[C@@H](c2ccc(Br)cc2)C[C@@H](OCc2ccc(CO)cc2)O1 | -7 | 5% | 17% | ? | 1 | 3
CN(C)c1ccc(CNC(=O)C2CCCN(S(=O)(=O)c3ccc4c(c3)oc(=O)n4C)C2)cc1 (stereo not drawn) | nt | nt | nt | nt | -105* | nt
Cc1ccc(-c2nc(CN3CCCC(C(=O)N4CCOCC4)C3)c(C)o2)cc1 (stereo not drawn) | 35 | 24% | 9% | ? | nt | 1
C(=N\N1CCN(Cc2ccccc2)CC1)/c1ccc(-c2ccccc2)cc1 | -3 | -5% | 19% | 7% | ? | 1
COc1ccc(C(=O)COC(=O)c2ccccn2)cc1OC | nt | 8% | 3% | 12% | 8 | nt
COCc1cc(C)nc(SCC[N+](C)(C)CC(=O)c2ccc(Br)cc2)c1C#N | 6 | ? | 2% | 32µM* | -1 | -2
COc1ccc(Oc2ccc(N/C=C/C(=O)C(C)(C)C)cc2)cc1 | 39* | -19% | -35%[1.15 µM] | ? | -28 | 25*
OCc1cn(-c2ccccc2)nc1-c1cc2ccccc2o1 | 100* | 114% | 7% | -22% | 2 | 55*
Cc1sc(NC(=O)C2C3CCC(O3)C2C(=O)O)nc1-c1ccc(CC(C)C)cc1 (stereo not drawn) | 80* | -25% | -30% | ? | -18 | 42*
OC1(c2ccc(Cl)c(Cl)c2)C[n+]2ccccc2N1Cc1ccccc1 (stereo not drawn) | -16 | 3.7µM* | ? | -11% | ? | -1
COC(=O)/C(=C/c1ccco1)NC(=O)c1ccccc1 | 4 | -9% | 50% | 17% | -13 | 4
CCOC(=O)C1=C(C)OC(N)=C(C#N)C1c1cc2cc(C)ccc2nc1N1CCCCC1 (stereo not drawn) | 45* | ? | 471% | -2% | 41 | 15
COc1ccc(OCc2cc(C(=O)NCCN3CCCC(O)C3)no2)c(Cl)c1 (stereo not drawn) | 4 | 10% | ? | ? | 47 | 2
Nc1nc(-c2ccccc2)nc2sc3c(c12)CCCC3 | 124* | 153% | -1% | ? | 205 | 53*
CC1=C(C(=O)Nc2ccc(C)cc2)C(c2ccco2)NC(=O)N1 (stereo not drawn) | 1 | -6% | ? | 20% | -8 | -2
Cc1ccc(O)c(C2=NNC(c3ccc(Cl)cc3)C2)c1 (stereo not drawn) | 70* | ? | ? | ? | 96 | 59*
O=C(N[C@H]1CC[C@@]23CCCN2C(=O)CCC[C@H]3[C@H]1Cc1ccccc1)c1cccc(Cl)c1 | nt | nt | nt | nt | -65* | nt
N#Cc1sc2nc(N3CCCCC3)c3c(c2c1N)CCCC3 | -9 | 5.2µM* | ? | ? | ? | -1
O=C(Nc1cccc(-c2cn3cccnc3n2)c1)c1ccc(Br)o1 | -5 | -28% | 6% | ? | -3 | 2
Cc1ccccc1OCCN(C#N)c1nc(N(C)C)nc(N(C)C)n1 | 9 | 12µM* | 26% | -35% | -34 | 1
COc1cccc(NC(=O)c2nc(S(C)(=O)=O)ncc2Cl)c1 | 38 | 13% | 30% | ? | -103* | 16
Cc1ccc(S(=O)(=O)N2CCCCC2)cc1NC(=O)COc1ccccc1F | -12 | -28% | -23% | ? | 8 | 0
NC(=O)C1CCN(CC(=O)Nc2cccc(C(=O)Nc3cccc(C(F)(F)F)c3)c2)CC1 | -10 | 1.2µM* | ? | -8% | -33 | -2
